Active and inactive are the calls of the source.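 The calls were made as follows: active = inhibition over a set limit, the all-compound mean plus 3 SD, in both replicate runs; inconclusive = over that limit in just one replicate run; inactive = at or under that limit in both runs.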
Assay: RAM pathway blockade in budding yeast – dse1pr::URA3 reporter, 5-FOA selection, pilot screen (AID 869);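 also: 0% = DMSO wells with no growth and 100% = 10 µM 1-NA-PP1 with full growth; RAM network block rescues cells from 5-FOA so hits raise OD615 growth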
Conditions: S. cerevisiae dse1pr::URA3 5-FOA growth, OD615, 2 d; at 10 µM; hits give high values; strain carries analog-sensitive mutant Cbk1 kinase

inhibition, inactive:
CCOC1CCCCC1NS(=O)(=O)c1ccc(Cl)cc1 (stereo not given) 1.5%, COc1cccc(CNC(=O)c2ccc(NC(=O)C3CCCO3)cc2)c1 (stereo not given) 1.14%, Cc1cc2cc(CNC(=O)c3ccc(Br)o3)ccc2[nH]1 3.64%, COc1ccc(C2C(C(=O)c3cccs3)=C(O)C(=O)N2c2nnc(C)s2)cc1OC (stereo not given) 1.33%, O=C(NCCN1C(=O)C2C3C=CC(C3)C2C1=O)Nc1ccc(Br)cc1 (stereo not given) 0.81%, CC1CCN(c2nc3ccccc3nc2C(C#N)S(=O)(=O)c2ccccc2)CC1 (stereo not given) 1.22%, O=C(COc1ccccc1)Nc1nnc(-c2ccc(Cl)s2)o1 2.67%, O=C(Cn1cc2c(n1)CCCC2)NC1CCCCCC1 0.485%, O=C(CCn1c(=O)sc2ccccc21)NCc1ccccc1 2%, COc1ccc(CNc2ccc3cn[nH]c3c2)c(OC)c1OC -0.465%, Cc1ccc(NC(=O)C2CCCN2S(=O)(=O)c2ccc3c(c2)CCC(=O)N3)cc1Cl (stereo not given) 2.66%, COc1ccc(OC)c(NC(=O)c2c(NC(=O)CNCc3ccco3)sc3c2CCC3)c1 1.28%, C=C(C)CSc1nc2c(cc1C#N)CCC2 2.3%, CCOC(=O)c1[nH]c2cc(OC)c(OC)cc2c1NC(=O)c1ccc2c(c1)OCO2 2.13%, COC(=O)c1ccccc1Nc1cc(C)nc2nc(C)nn12 -0.315%, COC(=O)c1ccccc1NC(=O)CSc1nccn1C 1.27%, O=CN1CCN(C(C(=O)NC2CCCC2)c2ccc(Cl)cc2)CC1 (stereo not given) 0.795%, O=C(NCCC1=CCCCC1)c1ccc2c(=O)n3c(nc2c1)CCCCC3 -0.66%, Cc1ccc(CNC(=O)CCS(=O)(=O)c2cccc3nsnc23)cc1 1.64%, COc1cc(NC(=O)CN2CC(c3ccccc3)CC2=O)cc(OC)c1 (stereo not given) 1.27%, Cc1cccc(OCCn2c(=O)n(C)c3ccccc32)c1 0.755%, C1=C(N2CCOCC2)/C(=C/c2nc3ccccc3[nH]2)CC1 0.41%, Nc1nonc1-n1nncc1-c1ccccc1 1.67%, O=C1CC(c2ccco2)Sc2nc3ccccc3n21 (stereo not given) 0.365%, CCC1CCCCN1Cc1nc2c(c(=O)n(C)c(=O)n2C)n1Cc1ccccc1 (stereo not given) 2.1%, CCOCCCNC(=O)C(c1ccc(Cl)cc1)N1CCN(C(=O)c2ccco2)CC1 (stereo not given) 2.34%, O=C(C1CC1)N1CCc2cc(Br)cc(S(=O)(=O)NCCCN3CCCC3)c21 0.08%, COc1ccc(CCN=C2SCC(=O)N2C)cc1OC 2.14%, CCOc1ccccc1NC(=O)C1CCC(CNc2c(N3CCOCC3)c(=O)c2=O)CC1 (stereo not given) 1.43%, Cc1ccc(-n2c(SCC(=O)NCC3CCCO3)nc3c(c2=O)SCC3)cc1 (stereo not given) 3.09%, O=C(CCS(=O)(=O)c1cccc2nonc12)NCCc1ccccc1 4.24%, O=c1c2cc(-c3ccccc3)sc2ncn1/N=C/c1ccco1 1.5%, Cc1nnc(NC(=O)CSC2CCCCC2)s1 1.1%, COc1cccc(N2CCN(C3CC(=O)N(c4ccc(Cl)cc4)C3=O)CC2)c1 (stereo not given) 0.57%, Cc1cc(Nc2cccc(F)c2)n2nc(C)nc2n1 1.08%, CCCCNc1nc2c(c(=O)n(C)c(=O)n2C)n1CCC -0.375%, Cc1ccc2c(c1)N(CCCC(=O)NCc1ccc3c(c1)OCO3)C(=O)CO2 0.43%, Cc1c(C(=O)N2CCC(C(N)=O)CC2)sc(N)c1C#N 2.91%, Cc1cc(NC(=O)c2cc(CC(C)C)on2)no1 0.67%, COC(=O)c1nc2n(n1)C(c1cccc(Cl)c1)C1=C(CCCC1=O)N2 (stereo not given) 0.155%
